Reference: PubChem BioAssay AID893 (National Center for Advancing Translational Sciences (NCATS), 2007)
Several values for one entry are separate records, joined by “and”; a condition that tells them apart may be missing. Identical values can stand only once. Hit rate of the full screen: of about 75,000 compounds, about 5,700 (7.6%) were called active. Not shown: some 7% with an inconclusive outcome. The call rests on the fitted dose curve; in most records, active means well fitted inhibition curve with a large enough effect; inconclusive means small, poorly fitted or top-dose-only effect; inactive means no such curve, though single readings can be large or run the other way. Shown is part of a subset that was picked to be rich in actives.

Molecular target: 3-hydroxyacyl-CoA dehydrogenase type-2 (Homo sapiens) (UniProt Q99714)
Assay: qHTS Assay for Inhibitors of HSD17B4, hydroxysteroid (17-beta) dehydrogenase 4;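 further: the protocol describes HADH2 (HSD17B10) and not the HSD17B4 of the title; nearly all actives have a fitted effect of over 70% in size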
Details: recombinant HSD17B10, NADH fluorescence kinetic; series mostly up to 57.1 µM
Outline: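 His-tagged E. coli-expressed HADH2 at 20 nM in 100 mM Tris-HCl pH 9.0 with 0.01 % Tween-20, preincubated 15 min with compound at room temperature. Reaction with 1 mM NAD+ and 90 uM beta-hydroxybutyryl coenzyme A; NADH fluorescence (360/450 nm) read kinetically over 4 min, last minus first point.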
On the % scale 0 is the no-effect control and ±100 the full control effect; potency means the concentration at half of the fitted maximal effect.

Potency, inactive:
COc1ccc(CCN=C2SCC(=O)N2C)cc1OC
Cc1ccc2c(c1)N(CCCC(=O)NCc1cccnc1)C(=O)CO2
C=C(C)Cn1c(SCC(=O)NCc2ccco2)nc2sc3c(c2c1=O)CCC3
O=C(Nc1cccc(NC(=O)N2CCN(c3ccccc3)CC2)c1)N1CCN(c2ccccc2)CC1
Cc1ccnc(NC(=O)c2ccc(NC(=O)c3ccco3)cc2)c1
COC(=O)c1ccc2c(c1)S(=O)(=O)NC(=NCCCN1CCOCC1)S2
CCn1c(=N)n(CC(=O)c2cccc(OC)c2)c2ccccc21
CC1CCCC(N2CCN(C(=O)c3ccc(F)cc3)CC2)C1 (stereo not drawn)
CC(=O)Nc1ccc(S(=O)(=O)NCCc2ccccc2)cc1
O=C(CSc1nnc2ccccn12)c1ccccc1
CCCCOc1ccc(C(=O)NCc2ccco2)cc1
Cc1c(C(=O)CN2CCOCC2)[nH]c2ccccc12
Cc1cc(C)nc(NC(=O)Nc2ccccc2C(F)(F)F)n1
CCS(=O)(=O)N1CCN(C(=O)c2cccs2)CC1
COc1ccc(N2CCN(C(c3cc4ccc(C)cc4[nH]c3=O)c3nnnn3C3CCCC3)CC2)cc1 (stereo not drawn)
CCc1ccc(NC(=O)CSc2nc3ccccc3c(=O)n2CCN2CCOCC2)cc1
CCCCC(CC)CN (stereo not drawn)
COC(=O)[C@H](C(C)C)n1c(C)c(C(C)=O)c(C(C)=O)c1C
COC(=O)c1ccc(C23CC4(C2)[C@H](CN(Cc2cccnc2)[C@@H]4c2ccccc2)C3c2ccc(Cl)nc2)cc1 (stereo partly drawn)
O=c1c2cc3c(=O)n(CC4CCCO4)c(=O)c3cc2c(=O)n1CC1CCCO1 (stereo not drawn)
CC(C)OC(=O)CN1C(=O)c2ccccc2C1=O
O=C(c1cccc(S(=O)(=O)N2CCOCC2)c1)N1CCOCC1
Nc1nonc1-c1nc2ccccc2n1CCC(=O)O
COc1ccc(CN(C(=O)c2cccs2)c2nccs2)cc1OC
CCCCCCCCCc1ccc(OCCOCCOCCOCCOCCOCCOCCOCCOCCO)cc1
Cn1c(NC(=O)c2ccc3c(c2)OCO3)cc(=O)n(C)c1=O
CCn1nnc(NC(=O)c2cc(Cl)c(OC)c(Cl)c2)n1
COC(=O)[C@@]1(Cc2ccc(F)cc2)[C@H]2c3cc(C(=O)N4CCCC4)n(Cc4ccc(OC(F)(F)F)cc4)c3C[C@H]2CN1C(=O)c1ccccc1
CCOC(=O)c1cn(CC(=O)Nc2ccc(C(C)C)cc2)nn1
Cc1nn2c3ccccc3nc2n(C)c1=O
C=CCOC(=O)COCCC(C)C
CC1(C)CC(=O)C(C=NCc2cccnc2)=C(O)C1
ON=C1/C(=N\O)CC2(C/C1=N/O)OCCO2
O=C(NCCN1C(=O)C2C3C=CC(C3)C2C1=O)Nc1ccccn1 (stereo not drawn)
CCn1c(NCCc2ccc(OC)c(OC)c2)nc2c1c(=O)n(C)c(=O)n2C
CSC1=NCCN1C(=O)c1ccc(S(=O)(=O)N2CCOCC2)cc1
Cc1cccc(NC(=O)CSc2nc3c(c(=O)[nH]2)CCC3)c1C
CCCCNC(=O)CSc1nccn1Cc1ccccc1
CC(C)c1nc2oc3c(N4CCN(C)CC4)ncnc3c2c2c1CCC2
O=C1c2cccnc2C(=O)N1Cc1cccs1
CN1CCCC1CCO[C@@](C)(c1ccccc1)c1ccc(Cl)cc1 (stereo partly drawn)
CCn1c(SCC(=O)NCC2CCCO2)nc2cc(S(=O)(=O)N3CCCCC3)ccc21 (stereo not drawn)
CCOc1ccc(OCC)c(NC(=O)C2CCN(S(=O)(=O)c3c(C)noc3C)CC2)c1
COC(=O)C1(C)C=CC2(CCCCC2)N1C(C)=O (stereo not drawn)
CC1OC2C(OC1C)N(S(C)(=O)=O)CCN2S(C)(=O)=O (stereo not drawn)
C=CCSc1nnc(Cn2c(=O)sc3ccccc32)n1C
O=C1OC(C(O)CO)C(O)=C1O (stereo not drawn)

Potency, active:
Cc1nc2cnc(N3CCN(C)CC3)nc2n(C[C@H]2CCCO2)c1=O 31.6 µM
O=C(Nc1ccc(-c2nnc(-c3ccccc3)o2)cc1)C1CCCO1 (stereo not drawn) 20 µM
CCOc1ccc2[nH]c(=O)c(C(c3nnnn3CCOC)N3CCOCC3)cc2c1 (stereo not drawn) 10 µM
CCOc1ccc(CCNC(=O)C2CCN(c3ccc(N4CCOCC4)nn3)CC2)cc1OCC 25.1 µM
CCOc1ccccc1C(=O)NCc1ccco1 25.1 µM
C=CCc1cccc2cc(C(=O)OCC)c(=O)oc12 31.6 µM
O=C(Nc1nc(-c2ccncc2)cs1)C1COc2ccccc2O1 (stereo not drawn) 31.6 µM
O=C(O)c1ccc(-n2cccc2)cc1O 31.6 µM
COc1ccc(-c2nc3cnc(Oc4ccccc4)nc3n(Cc3cccs3)c2=O)cc1 12.6 µM
COCCNC(=O)C(c1ccc(C)o1)N(Cc1cccs1)C(=O)c1snc(C(N)=O)c1N (stereo not drawn) 25.1 µM
COc1cccc(-c2nc3cc(C)ccc3o2)c1 25.1 µM
CC(C)c1ccc2c(c1)c(SC(C)(C)C)c(CC(C)(C)C(=O)O)n2Cc1ccc(Cl)cc1 10 µM and 3.98 µM

Activity change, negative = inhibition, inactive:
CO[C@@H]1COC(=O)[C@H](Cc2ccccc2)NC(=O)C/C=C\[C@@H](C)[C@H](OC)COC(=O)[C@@H](C)NC(=O)C/C=C\[C@H]1C 5.16% [at 11.4 µM] and 0.0428% [at 11.4 µM]
CCOC(=O)N/N=C1/C[C@@H](O)[C@@H](O)[C@@H]2[C@@H]3C(=O)N(CC)C(=O)[C@H]3CC[C@H]12 7.25% [at 11.4 µM]
CO[C@H]1COC(=O)[C@H](Cc2ccccc2)NC(=O)C/C=C\[C@@H](C)[C@H](OC)COC(=O)C/C=C\[C@@H]1C -5.43% [at 11.4 µM]
CC1(C)OC(C(O)(c2ccccc2)c2ccccc2)C(C(O)(c2ccccc2)c2ccccc2)O1 (stereo not drawn) 1.95% [at 11.4 µM]
